Experimental data from the supplement of paper PMC3484114.
± gives the standard deviation.

Tested on: OVCAR-3-derived ovarian cancer stem-like cells (spheroids)
Experiment: cell growth relative to untreated control; higher = more growth (less inhibition)
Settings: 2.29 µM; 96 h
Method in brief: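 Stem-like cells derived from OVCAR-3 spheroids were dissociated with trypsin and seeded at 50,000 cells/mL in stem cell medium in ultra-low attachment 96-well plates, then preincubated for 24 h. Each compound was added at 2.29 uM to 4 replicate wells and left for 96 h at 37°C, 5% CO2. Viability came from TOX8 resazurin fluorescence (ex 560/em 590 nm) read after 4 h. Percent growth was expressed relative to untreated wells, after blank subtraction and removal of outliers by the Grubbs test.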

Question: How did the cell growth turn out when O=C1c2ccccc2C(=O)c2nc(-c3ccccc3)c(-c3ccccc3)nc21 was run?
Answer: The cell growth was 137 ± 51%.

Question: For CCN(CC)CCNC(=O)c1nn(-c2ccc(Cl)cc2)c2c1CCc1cc(OC)ccc1-2, which cell growth is on record?
Answer: Its cell growth is 79.1 ± 11%.

Question: Which cell growth does the source give for Cc1c2c(cc3c1[nH]c1ccccc13)C=NCC2 here?
Answer: Its cell growth is 227 ± 75%.

Question: For C[n+]1c(-c2ccc(/C=C/C=N/NC(=O)c3ccc(C(=O)N/N=C/C=C/c4ccc(-c5cn6ccccc6[n+]5C)cc4)cc3)cc2)cn2ccccc21, which cell growth is on record?
Answer: The cell growth was 138 ± 18%.

Question: With Cc1ccc(C)c2c(N=Nc3ccccc3[N+](=O)[O-])c(O)[nH]c12 as the compound, how does the cell growth read?
Answer: Its cell growth is 138 ± 41%.

Question: O=C(ON=C1c2ccccc2C(Br)C(Br)c2ccccc21)c1ccccc1 (stereo not drawn) was tested. Which cell growth did it give?
Answer: The cell growth was 107 ± 22%.

Question: For O=C1/C(=C\c2ccccc2)CN(C(=O)/C=C/c2ccccc2)C/C1=C\c1ccccc1, which cell growth is on record?
Answer: Its cell growth is 74.7 ± 18%.

Question: How did the cell growth turn out when Nc1nc(-c2cccs2)cs1 was run?
Answer: Its cell growth is 57.1 ± 11%.

Question: With CC(=O)OCc1c2ccccc2c(C)c2c1cc(F)c1ccccc12 as the compound, how does the cell growth read?
Answer: The cell growth was 85.4 ± 9.4%.

Question: Nc1ccc(OCCCc2c(-c3ccccc3)nc(N)[nH]c2=O)cc1 was tested. Which cell growth did it give?
Answer: Its cell growth is 82.7 ± 20%.

Question: How did the cell growth turn out when C[C@H](CN1CC(=O)NC(=O)C1)N1CC(=O)NC(=O)C1 was run?
Answer: Its cell growth is 131 ± 20%.

Question: For CSCC(CO)NC(=O)/C=C/c1c(C)[nH]c(=O)[nH]c1=O (stereo not drawn), which cell growth is on record?
Answer: The cell growth was 82.8 ± 9.5%.

Question: Which cell growth does the source give for COc1ccc(NC(=O)CC(=O)N2N=C(C)C(N=Nc3ccc(S(=O)(=O)c4ccc(N=NC5C(=O)N(C(=O)CC(=O)Nc6ccc(OC)cc6)N=C5C)cc4)cc3)C2=O)cc1 (stereo not drawn) here?
Answer: The cell growth was 105 ± 30%.

Question: With CC(C)CCCC(=O)CCCCCCC(=O)CCN(O)C(=O)C(N)CO (stereo not drawn) as the compound, how does the cell growth read?
Answer: The cell growth was 136 ± 15%.

Question: How did the cell growth turn out when CCN(CC)CCCNc1ncc(C)c2[nH]c3ccncc3c12 was run?
Answer: Its cell growth is 82.7 ± 8.6%.

Question: O=Cc1cc([N+](=O)[O-])no1 was tested. Which cell growth did it give?
Answer: The cell growth was 115 ± 26%.

Question: COc1ccc2oc(-c3ccncc3)cc(=O)c2c1 was tested. Which cell growth did it give?
Answer: The cell growth was 122 ± 9.1%.

Question: O=C1C2=Nc3ccccc3C(O)N2c2ccccc21 (stereo not drawn) was tested. Which cell growth did it give?
Answer: The cell growth was 91 ± 12%.

Question: How did the cell growth turn out when CN(C)C(=O)c1cccc(COc2ccc(N3C(N)=NC(N)=NC3(C)C)cc2Cl)c1 was run?
Answer: The cell growth was 76 ± 15%.

Question: How did the cell growth turn out when O=C1C=C(Nc2cccnc2)c2ccccc2C1=O was run?
Answer: The cell growth was 59.3 ± 11%.

Question: Which cell growth does the source give for Cc1ccccc1NC(=O)/C=N/O here?
Answer: Its cell growth is 81 ± 7.2%.

Question: C=C(CN(C)C)C(=O)c1ccccc1Cl was tested. Which cell growth did it give?
Answer: The cell growth was 84 ± 22%.

Question: How did the cell growth turn out when COc1cc2c(cc1Oc1ccc(OC)c3c1CC1c4c(cc(OC)c(OC)c4-3)CCN1C)CC1c3c(cc(OC)c(OC)c3-2)CCN1C (stereo not drawn) was run?
Answer: The cell growth was 101 ± 11%.
